Screening results (PubChem BioAssay)
Shown are actives, neighbours in structure and some others; about 7.4% of the full set was active somewhere.
Rab9 promoter act = Rab9 promoter activation | Huh7 Rab9 promoter-luciferase reporter, luminescence, 24 h | Potency, µM (doses to about 9.22 µM), for inactives: top-dose activation, negative = inhibition, hits mostly activators | 2.8% of 320,000 active; further: % of control where 0% means no effect; nearly all actives have a fitted effect of over 60% in size
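Huh7 cells stably carrying Rab9 promoter–luciferase reporter, plated 1500 cells/well, compound added after 2 h and incubated 24 h at 37 °C; luciferase luminescence then read after 10 min with detection reagent.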
ELG1 genotoxic = genotoxicity induction in ELG1-luciferase HEK293T cells; HEK293T ELG1-luciferase reporter, luminescence, 16 h; Potency, µM (top dose mostly 46 µM), for inactives: at the highest dose activity change, positive = activation, most hits filed as activators; 1.3% of 330,000 active; further: % of control where 0% means no effect; nearly all actives have a fitted effect of over 60% in size
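Quantitative HTS format in 1536-well plates. HEK293T ELG1-luciferase reporter cells receive test compound and are incubated 16 hr at 37 °C, 5% CO2; ONE-Glo added, 30 min room temperature, then luminescence read.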
SMN2 splice enh = SMN2 splice variant enhancement | AID 1458 | HEK293 SMN2-luciferase splicing reporter, luminescence, 30-36 h | 2.8% of 210,000 active | Potency, µM (top dose mostly 46.1 µM), for the others: at the highest dose activity change, positive = activation, usual class: activators; further: % of control where 0% means no effect; nearly all actives have a fitted effect of over 55% in size
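HEK293 cells carry an SMN2 minigene-luciferase reporter in which exon 7 inclusion puts luciferase in frame. Cells were seeded at 2000 cells/well, attached for 10-12 hours, then exposed to compounds for 30-36 hours at 37C before ONE-Glo luminescence.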
FLuc modulator = firefly luciferase modulation, counter-screen for miR-21 project; purified FLuc, Km substrates, luminescence inhibition; Potency, µM (titrated, usually from 57.5 µM), without a hit: top-dose activity change, negative = inhibition, hits mostly inhibitors; 6.9% of 360,000 active;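 further: plate controls were vehicle for no effect and reference inhibitor for full effect; nearly all actives have a fitted effect of over 55% in size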
Target sequence (P08659 whole entry, looked up): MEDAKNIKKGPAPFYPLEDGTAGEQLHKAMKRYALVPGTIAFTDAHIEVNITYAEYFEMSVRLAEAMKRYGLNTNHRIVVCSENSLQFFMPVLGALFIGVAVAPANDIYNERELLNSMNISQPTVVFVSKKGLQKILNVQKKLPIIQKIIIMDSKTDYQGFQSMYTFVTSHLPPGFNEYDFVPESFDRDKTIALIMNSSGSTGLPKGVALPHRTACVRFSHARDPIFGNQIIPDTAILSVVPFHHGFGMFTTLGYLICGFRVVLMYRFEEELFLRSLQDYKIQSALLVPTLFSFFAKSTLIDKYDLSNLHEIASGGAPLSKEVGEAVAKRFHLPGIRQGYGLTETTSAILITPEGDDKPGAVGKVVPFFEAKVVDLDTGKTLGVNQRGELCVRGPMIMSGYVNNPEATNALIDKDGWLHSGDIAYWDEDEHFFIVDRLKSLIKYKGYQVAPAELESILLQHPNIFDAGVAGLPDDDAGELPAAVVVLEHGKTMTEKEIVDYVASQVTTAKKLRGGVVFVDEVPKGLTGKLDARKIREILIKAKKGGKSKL
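Purified P. pyralis luciferase (10nM final) with 10uM D-luciferin and 10uM ATP (Km levels) in 50mM Tris acetate pH 7.5, 10mM Mg acetate, 0.01% Tween-20, 0.05% BSA; qHTS 6-point titration, ~60 µM downward; luminescence read.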
NPC1 promoter act = activates the NPC1 promoter. 2.4% of 320,000 active. Potency, µM (doses to about 9.22 µM), inactives show top-dose activation, most hits filed as activators. Huh7 NPC1 promoter luciferase reporter, 24 h; further: % of control where 0% means no effect; nearly all actives have a fitted effect of over 60% in size
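Cells: Huh7 expressing luciferase under the NPC1 promoter, 1500/well. Seeded 2 h, compound added, incubated 24 h at 37 °C. Luciferase reagent, 10 min ambient, then luminescence.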
The depositor's hits bear a star; ? = inconclusive; . = no result given; [ ] = remark or other dose. The call rests on the fitted dose curve; in most records, active means well fitted curve in the direction sought with a large enough effect; inconclusive means small, poorly fitted or top-dose-only effect, or another doubt; inactive means no such curve, though single readings can be large; an effect the other way counts as inactive or inconclusive. Potency means the concentration at half of the fitted maximal effect.

SMILES	Rab9 promoter act	ELG1 genotoxic	SMN2 splice enh	FLuc modulator	NPC1 promoter act
CCNc1nc(-c2cc(C)n(Cc3ccco3)c2C)cs1	3%	-6%	27%	?	1%
CCOC(=O)c1cnc(-c2ccccc2)nc1N(C)C	-3%	11µM*	4.5µM*	15µM*	-4%
CC(=O)N1N=C(c2ccc(C)cc2)OC1c1ccc(Br)cc1 (stereo not given)	9%	-3%	.	-3%	-1%
CCn1c(O)c(C=NC2CCCC(C)C2C)sc1=S (stereo not given)	?	?	.	15µM*	?
C(=C\c1ccccc1)/C=N/Nc1ccc2nncn2n1	-4%	5%	.	-13%	?
CC1CCC(NC(=O)c2nc(Cn3ccc([N+](=O)[O-])n3)no2)CC1 (stereo not given)	-3%	-1%	.	1%	-5%
Oc1c(Br)cc(Br)cc1C=Nc1ccc2[nH]ncc2c1	-10%	-7%	.	-17%	0%
O=C(NCc1ccc(F)cc1)c1ccc(CSc2nc3ccncc3n2Cc2ccc(F)cc2)cc1	.	.	-4%	1%	.
Cc1cc(C)c(NC(=O)c2cc(S(=O)(=O)N3CCN(c4ccccc4F)CC3)ccc2F)c(C)c1	.	.	.	-1%	.
O=C(/C=C/c1ccccc1)NC(=S)Nc1ncccn1	0%	4%	.	17µM*	1%
CCCn1c(N)c(N2CCCCC2)c(=O)n(CC(=O)Nc2ccccc2C(F)(F)F)c1=O	.	1%	.	.	.
O=C(Nc1cccc(F)c1)Nc1ccc2c(c1)CCC2	2.5µM*	?	.	3.4µM*	2.5µM*
CC1(C)SC(=S)N(NC(=O)Nc2ccccc2)C1N(O)C(=O)Nc1ccccc1 (stereo not given)	9%	-1%	0%	0%	0%
O=C(Nc1cccc(Cl)c1)Nc1sccc1-c1nc2ccccc2s1	3%	-5%	.	13µM*	9%
O=C(O)c1ccccc1NC(=O)c1cc2ccccc2oc1=O	2.8µM*	?	.	7.6µM*	3.5µM*
CCc1nnc(NC(=O)CSc2nc(-c3ccc(F)cc3)cc(-c3ccccc3)c2C#N)s1	-1%	5%	.	?	-2%
CCS(=O)(=O)c1ccccc1C(=O)Nc1ccc(-c2nc3ccccc3s2)cc1	.	.	.	9.5µM*	.
COc1ccc(/C(N)=N/OC(=O)c2ccc3c(c2)OCO3)cc1OC	?	?	?	3µM*	?
Cc1ccc(Sc2ncccc2C(=O)NCc2cc([N+](=O)[O-])ccc2O)c(C)c1	4µM*	?	.	8.5µM*	4µM*
Cc1cccc(NS(=O)(=O)c2ccc3c(c2)CCN3C(=O)C2CC2)c1C	.	.	-24%	?	.
COc1cc2c(cc1NC(=O)COC(=O)Cn1cnc3ccccc31)oc1ccccc12	?	23µM*	24%	19µM*	28%
COc1ccc(OCc2cc(C(=O)N3CCSCC3)no2)c(Cl)c1	2.8µM*	?	.	11µM*	2.8µM*
CN(C(=O)c1cc2c(=O)n3ccccc3nc2n1C)C1CCCCC1	3.2µM*	4.6µM*	.	12µM*	2µM*
COC(=O)c1sc(NC(=O)c2ccncc2)nc1C	12%	4%	.	24µM*	-2%
Cc1ccccc1C(=O)Nc1nnc(SCC(=O)NCc2ccco2)s1	1.8µM*	2.9µM*	.	1.7µM*	1.8µM*
SMILES	Rab9 promoter act	ELG1 genotoxic	SMN2 splice enh	FLuc modulator	NPC1 promoter act
COc1ccc(Nc2cc(C(=O)NCc3ccccc3)c3ccccc3n2)cc1	.	.	1%	-14%	.
CCn1c(NCc2ccc(N(C)C)cc2)nc2ccccc21	14%	?	27%	13µM*	16%
O=C(c1ccccc1NS(=O)(=O)c1ccc([N+](=O)[O-])cc1[N+](=O)[O-])N1O[C@@H]2C=C[C@H]1C2	.	11%	.	.	.
COc1ccc(-c2noc(-c3ccc(Cl)cc3[N+](=O)[O-])n2)cc1OC	4µM*	17%	25µM*	4.3µM*	?
Cc1ccc(NC(=O)c2cccs2)cc1NC(=O)c1ccc(F)cc1	11%	-2%	.	?	12%
CSc1ccc(CCNc2ncnc3onc(-c4ccc(Cl)cc4)c23)cc1	.	.	.	-11%	.
COc1ccc(/C=C/C(=O)c2ccc[nH]2)cc1OC	3.2µM*	21µM*	?	12µM*	?
CCOC(=O)CSc1nc(-c2ccccc2)cc(C(F)(F)F)c1C#N	.	.	4%	0%	.
NC(=O)c1ccsc1NC(=O)c1cc(=O)c2ccccc2o1	1.8µM*	?	10µM*	2.7µM*	?
Cc1nc(NCc2ccccc2)c2nc(-c3ccccc3)n(CC3CCN(C)CC3)c2n1	.	.	4%	.	.
COc1ccc(NC(=O)c2cccc(F)c2)cc1Cl	?	9.2µM*	?	13µM*	3.5µM*
CSc1ccccc1NC(=O)COc1ccc(Cl)cc1	15%	6%	-2%	?	15%
C/C(=N\NC(=O)c1c(Cl)c(C)nn1C)c1cccc(NC(=O)COc2ccccc2)c1	10%	-8%	.	-1%	10%
Cc1ccc(C(=O)Nc2ncc3c(Cl)cccc3n2)cc1	0.16µM*	?	0.032µM*	0.27µM*	?
CCOC(=O)c1ccc2c(c1)N(Cc1ccc(F)cc1Cl)C(=O)c1ccccc1S2(=O)=O	.	.	.	-7%	.
CCOC(=O)Cn1c(S(=O)(=O)Cc2ccc(F)cc2)nc(-c2ccccc2)c1-c1ccccc1	2%	-8%	7.1µM*	-1%	1%
COc1ccccc1NC(=O)COc1ccccc1C(=O)c1cnn(-c2ccccc2)c1	17%	?	?	11µM*	18%
CCOC(=O)c1ccc(NC(=O)Cc2noc3ccc(C)cc23)cc1	.	.	.	8.5µM*	.
CCOc1ccc(-n2nc3cc(C)c(NC(=O)c4cc(OCC)c(OCC)c(OCC)c4)cc3n2)cc1	.	.	0%	0%	.
Cc1nnc2n(-c3ccccc3)c(=O)c3c4c(sc3n12)CC(C)CC4 (stereo not given)	-7%	-2%	22µM*	2%	-6%
CC(C)[C@H](NC(=O)CNC(=O)OC(C)(C)C)C(=O)N[C@H](C=O)C(C)C	.	.	-9%	.	.
O=c1cc(-c2ccccc2F)[nH]c2cc3c(cc12)OCO3	-5%[46.1 µM]	.	.	.	?
CSc1ccccc1NC(=O)CSc1nnc(Cc2ccccc2)o1	-6%	3%	.	-1%	1%
CC(C)Cc1csc(NC(=O)c2ccccc2Cl)c1C(=O)O	-2%	-7%	-3%	?	-1%
O=C(NCc1ccccc1)c1ccc2c(=O)n(CC3CCCO3)c(=S)[nH]c2c1 (stereo not given)	-2%	0%	-7%	3%	1%
SMILES	Rab9 promoter act	ELG1 genotoxic	SMN2 splice enh	FLuc modulator	NPC1 promoter act
NC(=O)c1ccsc1NC(=O)COC(=O)c1ccccc1F	0%	5%	.	11µM*	1%
CC(OC(=O)CCCN=C1NS(=O)(=O)c2ccccc21)C(=O)Nc1ccccc1F (stereo not given)	-4%	-2%	.	2%	1%
CC(=O)N/C(N)=N/c1nc2cc([N+](=O)[O-])ccc2o1	3.2µM*	?	.	?	?
CN(Cc1ccc(Br)s1)C(=O)CNC(=O)c1ccc2c(c1)OCO2	1%	-1%	.	3%	1%
OCC(O)C(O)C(O)CO (stereo not given)	.	.	6%	.	.
Cc1ccc(/C=N/NC(=O)c2n[nH]c3c2CCCC3)cc1	-6%	6.5µM*	.	2.4µM*	?
Cc1ccc(NC(=O)Nc2nnc(SCC(=O)Nc3ccc(F)cc3F)s2)cc1	.	.	.	1%	.
